{"source": "PubChem BioAssay (EPA / NIEHS)", "note": "“And” between values parts separate entries of the source, which are not always exact repeats. Equal entries are not always repeated. The source holds several records for some structures; these can differ, active in one and inactive in another. The source made the active and inactive calls. How the source made its calls: active means hit-call score of the fitted dose curve at least 0.9, where 1 is the maximum; inactive means score below 0.9.", "data": [{"read-out": "Urokinase-type plasminogen activator receptor (uPAR), PLAUR (gene 5329)", "test": "BSK_BE3C_uPAR: BioMAP Diversity Plus: BE3C Assay for Urokinase-type plasminogen activator receptor (uPAR) Biomarker Activity (AID 2283039);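 on outcome: cells exposed to compound for one day before measurement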", "details": "primary human bronchial epithelial cells; actives raise or lower the signal", "experimental": "BSK_BE3C is a cell-based, multiplexed-readout assay that uses bronchial epithelial cell, a human lung primary cell, with measurements taken at 24 hours after chemical dosing in a 96-well plate.BSK_BE3CAR is an assay component measured in the BSK_BE3C assay. It measures uPAR antibody related to regulation of gene expression using ELISA technology.Data from the assay component BSK_BE3CAR was analyzed into 1 assay endpoint. This assay endpoint, BSK_BE3CAR, was analyzed with bidirectional fitting relative to DMSO as the negative control and baseline of activity. Using a type of binding reporter, gain or loss-of-signal activity can be used to understand changes in the signaling as they relate to the gene PLAUR. Furthermore, this assay endpoint can be referred to as a primary readout, because this assay has produced multiple assay endpoints where this one serves a signaling function. To generalize the intended target to other relatable targets, this assay endpoint is annotated to the cytokine intended target family, where the subfamily is plasmogen activator.\nThe levels of cell surface (or secreted, indicated by the prefix \"s\") biomarker endpoints were measured by ELISA. Overt cytotoxicity to cells in confluent adherent cultures (all systems other than the BT system) was assessed by measuring total protein levels using sulforhodamine B (SRB) staining in parallel cultures at the time of biomarker measurements, indicated as SRB endpoints. For proliferation assays for adherent cell types, individual cell types are cultured at sub-confluence and relative cell numbers quantified by SRB staining at time points optimized for each system (48 h: 3C and CASM3C systems; 72 h: BT and HDF3CGF systems; 96 h: SAg system). SRB was performed by staining cells with 0.1% SRB after fixation with 10% TCA and reading wells at 560 nm.Viability and proliferation of PBMC (T cells) was quantified by Alamar Blue reduction for the SAg and BT systems. For PBMC viability (referred to as PBMC Cytotoxicity within the assay endpoint names), cells were plated (75,000/well in a 96-well plate) and then chemical samples added for 1 h before addition of activators, SEB and TSST-1 (20 ng/mL final concentration each). Cells were incubated for 90 h. Then, Alamar Blue (20 uL/well) (Invitrogen, Cat DAL1100) was added for 6 h, and the plates were read with a fluorescence microplate reader at 546/580 nm (excitation/emission). For PBMC proliferation, cells were plated and activated as above but incubated for only 16 h prior to addition of Alamar Blue. Plates were read after 6 h.", "values": [{"smiles": "CC1(c2ccc(Oc3ccccc3)cc2)OC(=O)N(Nc2ccccc2)C1=O", "note": "(stereo not given)", "outcome": "inactive"}, {"smiles": "O=C1c2ccccc2C(=O)N1SC(Cl)(Cl)Cl", "AC50": "34.7 µM (active)"}, {"smiles": "Cc1[nH]c(=O)n(C(C)(C)C)c(=O)c1Cl", "outcome": "inactive"}, {"smiles": "CNC(=O)Oc1cccc(N=CN(C)C)c1", "outcome": "inactive"}, {"smiles": "COP(=O)(OC)OC=C(Cl)Cl", "AC50": "6.12 µM (active)"}, {"smiles": "O=C(O)COc1ccc(Cl)cc1Cl", "AC50": "0.152 µM (active)"}, {"smiles": "CC(C)N(C(=O)COc1nnc(C(F)(F)F)s1)c1ccc(F)cc1", "outcome": "inactive"}, {"smiles": "CCCN(CCC)c1c([N+](=O)[O-])cc(C(F)(F)F)cc1[N+](=O)[O-]", "outcome": "inactive"}, {"smiles": "COC(=O)c1ccccc1S(=O)(=O)NC(=O)N(C)c1nc(C)nc(OC)n1", "outcome": "inactive"}, {"smiles": "COC(=O)c1ccccc1CS(=O)(=O)NC(=O)Nc1nc(OC)cc(OC)n1", "outcome": "inactive"}, {"smiles": "CCC(C)(C)C(=O)OC1=C(c2ccc(Cl)cc2Cl)C(=O)OC12CCCCC2", "AC50": "36.4 µM (active)"}, {"smiles": "OCCOc1ccccc1", "outcome": "inactive"}, {"smiles": "O=C(NC(=O)c1c(F)cccc1F)Nc1ccc(OC(F)(F)C(F)OC(F)(F)F)c(Cl)c1", "note": "(stereo not given)", "outcome": "inactive"}, {"smiles": "CCOc1nc(NC)nc(NC(=O)NS(=O)(=O)c2ccccc2C(=O)OC)n1", "outcome": "inactive"}, {"smiles": "CCc1ccc(C(=O)NN(C(=O)c2cc(C)cc(C)c2)C(C)(C)C)cc1", "outcome": "inactive"}, {"smiles": "O=C(O)C(F)(F)C(F)(F)C(F)(F)C(F)(F)C(F)(F)C(F)(F)C(F)(F)F", "outcome": "inactive"}, {"smiles": "CCN(CC)C(=O)SCc1ccc(Cl)cc1", "outcome": "inactive"}, {"smiles": "ClC1C(Cl)C(Cl)C(Cl)C(Cl)C1Cl", "note": "(stereo not given)", "outcome": "inactive"}, {"smiles": "C#CCN1C(=O)COc2cc(F)c(N3C(=O)C4=C(CCCC4)C3=O)cc21", "outcome": "inactive"}, {"smiles": "CCC(C)(NC(=O)c1cc(Cl)c(C)c(Cl)c1)C(=O)CCl", "note": "(stereo not given)", "AC50": "31.5 µM (active)"}, {"smiles": "CNC(=O)CSP(=S)(OC)OC", "outcome": "inactive"}, {"smiles": "O=[N+]([O-])/N=C1\\NCCN1Cc1ccc(Cl)nc1", "outcome": "inactive"}, {"smiles": "CCS(=O)(=O)c1cccnc1S(=O)(=O)NC(=O)Nc1nc(OC)cc(OC)n1", "outcome": "inactive"}, {"smiles": "O=S(=O)(O)C(F)(F)C(F)(F)C(F)(F)C(F)(F)C(F)(F)C(F)(F)C(F)(F)C(F)(F)F", "AC50": "33.2 µM (active) and 32.7 µM (active) and 6.81 µM (active)", "outcome": "inactive"}, {"smiles": "O=S1OCC2C(CO1)C1(Cl)C(Cl)=C(Cl)C2(Cl)C1(Cl)Cl", "note": "(stereo not given)", "AC50": "30.7 µM (active)"}, {"smiles": "[2H]C1([2H])[n+]2ccccc2-c2cccc[n+]2C1([2H])[2H]", "AC50": "2.68 µM (active)"}, {"smiles": "O=C(Nc1ccccc1)Nc1cnns1", "outcome": "inactive"}, {"smiles": "Cc1cc(C)nc(NC(=O)NS(=O)(=O)c2ccccc2C(=O)OC2COC2)n1", "outcome": "inactive"}, {"smiles": "CCOC1Oc2ccc(OS(C)(=O)=O)cc2C1(C)C", "note": "(stereo not given)", "outcome": "inactive"}, {"smiles": "COC(=O)c1ccccc1S(=O)(=O)NC(=O)Nc1nc(C)nc(OC)n1", "AC50": "0.173 µM (active)"}, {"smiles": "CC[C@H](C)[C@H]1O[C@]2(C=C[C@@H]1C)C[C@@H]1C[C@@H](C/C=C(\\C)[C@@H](O[C@H]3C[C@H](OC)[C@@H](O[C@H]4C[C@H](OC)[C@@H](O)[C@H](C)O4)[C@H](C)O3)[C@@H](C)/C=C/C=C3\\CO[C@@H]4[C@H](O)C(C)=C[C@@H](C(=O)O1)[C@]34O)O2", "note": "(tested in a mixture with another compound)", "AC50": "6.13 µM (active)"}, {"smiles": "COP(=S)(OC)Oc1ccc(SC)c(C)c1", "AC50": "0.148 µM (active)"}, {"smiles": "C[C@H]1[C@H](c2ccc(Cl)cc2)SC(=O)N1C(=O)NC1CCCCC1", "outcome": "inactive"}, {"smiles": "CCCN(CCOc1c(Cl)cc(Cl)cc1Cl)C(=O)n1ccnc1", "outcome": "inactive"}, {"smiles": "CNC(=O)/C=C(\\C)OP(=O)(OC)OC", "outcome": "inactive"}, {"smiles": "O=C(O)CCCOc1ccc(Cl)cc1Cl", "outcome": "inactive"}, {"smiles": "CC(C)(C)C(O)/C(=C\\c1ccc(Cl)cc1Cl)n1cncn1", "note": "(stereo not given)", "AC50": "20 µM (active)"}, {"smiles": "CNC(=O)Oc1ccccc1OC(C)C", "outcome": "inactive"}, {"smiles": "CC1(C)C(C=C(Cl)Cl)C1C(=O)OC(C#N)c1ccc(F)c(Oc2ccccc2)c1", "note": "(stereo not given)", "outcome": "inactive"}]}]}
